{"source": "paper PMC8384837", "about": "“Expanding the binding specificity for RNA recognition by a PUF domain”", "test_in_all_cases": "yeast three-hybrid, YBZ-1, SC-Leu-His + 0.5 mM 3-AT, 4 days", "details_in_all_cases": "tags: N-Gal4 AD-HA kept; label: inside an RPR1-promoter hybrid RNA with tandem MS2 sites; ssRNA", "key": {"PUM1 PUF domain R4-EYL": {"molecular_target": "PUM1 PUF domain R4-EYL (Homo sapiens, UniProt Q14671 828-1176, N971E;H972Y;Q975L)", "sequence (Q14671 828-1176 N971E/H972Y/Q975L)": "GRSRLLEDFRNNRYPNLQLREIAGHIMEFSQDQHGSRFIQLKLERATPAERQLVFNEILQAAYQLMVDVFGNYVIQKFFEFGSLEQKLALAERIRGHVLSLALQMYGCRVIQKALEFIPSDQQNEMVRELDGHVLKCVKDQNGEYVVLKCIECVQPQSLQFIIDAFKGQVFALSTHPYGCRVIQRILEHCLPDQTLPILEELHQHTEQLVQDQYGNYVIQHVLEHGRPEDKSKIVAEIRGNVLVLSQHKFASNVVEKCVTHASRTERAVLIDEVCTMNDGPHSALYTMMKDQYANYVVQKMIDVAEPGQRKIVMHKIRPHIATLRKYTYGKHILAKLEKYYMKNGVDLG", "summary_of_the_method": "(§1)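 The interaction score is the log change in variant frequency from input to selection. Scores were computed in log2 with a pseudocount of 1 for absent variants, using Illumina sequencing of PCR-amplified repeat regions. The input came from four days on SC-Leu and the selection from four days on SC-Leu-His + 0.5 mM 3-AT. The cells were strain YBZ-1 (LexA–MS2 coat fusion, HIS3 reporter) co-expressing Pumilio-1 PUF domain libraries and matching RNA elements from a centromeric plasmid.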"}, "PUM1 PUF domain R1-QTK": {"molecular_target": "PUM1 PUF domain R1-QTK (Homo sapiens, UniProt Q14671 828-1176, S863Q;R864T;Q867K)", "sequence (Q14671 828-1176 S863Q/R864T/Q867K)": "as the sequence (Q14671 828-1176 N971E/H972Y/Q975L) above, with S36Q, R37T, Q40K, E144N, Y145H, L148Q counted along it", "summary_of_the_method": "as §1"}, "PUM1 PUF domain R1-RFQ": {"molecular_target": "PUM1 PUF domain R1-RFQ (Homo sapiens, UniProt Q14671 828-1176, S863R;R864F)", "sequence (Q14671 828-1176 S863R/R864F)": "as the sequence (Q14671 828-1176 N971E/H972Y/Q975L) above, with S36R, R37F, E144N, Y145H, L148Q counted along it", "summary_of_the_method": "as §1"}, "PUM1 PUF domain R3-IYV": {"molecular_target": "PUM1 PUF domain R3-IYV (Homo sapiens, UniProt Q14671 828-1176, C935I;R936Y;Q939V)", "sequence (Q14671 828-1176 C935I/R936Y/Q939V)": "as the sequence (Q14671 828-1176 N971E/H972Y/Q975L) above, with C108I, R109Y, Q112V, E144N, Y145H, L148Q counted along it", "summary_of_the_method": "as §1"}, "PUM1 PUF domain R8-RHR": {"molecular_target": "PUM1 PUF domain R8-RHR (Homo sapiens, UniProt Q14671 828-1176, N1122R;Y1123H;Q1126R)", "sequence (Q14671 828-1176 N1122R/Y1123H/Q1126R)": "as the sequence (Q14671 828-1176 N971E/H972Y/Q975L) above, with E144N, Y145H, L148Q, N295R, Y296H, Q299R counted along it", "summary_of_the_method": "as §1"}, "PUM1 PUF domain R8-RMR": {"molecular_target": "PUM1 PUF domain R8-RMR (Homo sapiens, UniProt Q14671 828-1176, N1122R;Y1123M;Q1126R)", "sequence (Q14671 828-1176 N1122R/Y1123M/Q1126R)": "as the sequence (Q14671 828-1176 N971E/H972Y/Q975L) above, with E144N, Y145H, L148Q, N295R, Y296M, Q299R counted along it", "summary_of_the_method": "as §1"}, "PUM1 PUF domain R5-DHN": {"molecular_target": "PUM1 PUF domain R5-DHN (Homo sapiens, UniProt Q14671 828-1176, C1007D;R1008H;Q1011N)", "sequence (Q14671 828-1176 C1007D/R1008H/Q1011N)": "as the sequence (Q14671 828-1176 N971E/H972Y/Q975L) above, with E144N, Y145H, L148Q, C180D, R181H, Q184N counted along it", "summary_of_the_method": "as §1"}, "PUM1 PUF domain R8-RHA": {"molecular_target": "PUM1 PUF domain R8-RHA (Homo sapiens, UniProt Q14671 828-1176, N1122R;Y1123H;Q1126A)", "sequence (Q14671 828-1176 N1122R/Y1123H/Q1126A)": "as the sequence (Q14671 828-1176 N971E/H972Y/Q975L) above, with E144N, Y145H, L148Q, N295R, Y296H, Q299A counted along it", "summary_of_the_method": "as §1"}, "PUM1 PUF domain R4-SRT": {"molecular_target": "PUM1 PUF domain R4-SRT (Homo sapiens, UniProt Q14671 828-1176, N971S;H972R;Q975T)", "sequence (Q14671 828-1176 N971S/H972R/Q975T)": "as the sequence (Q14671 828-1176 N971E/H972Y/Q975L) above, with E144S, Y145R, L148T counted along it", "summary_of_the_method": "as §1"}, "PUM1 PUF domain R2-CWP": {"molecular_target": "PUM1 PUF domain R2-CWP (Homo sapiens, UniProt Q14671 828-1176, N899C;Y900W;Q903P)", "sequence (Q14671 828-1176 N899C/Y900W/Q903P)": "as the sequence (Q14671 828-1176 N971E/H972Y/Q975L) above, with N72C, Y73W, Q76P, E144N, Y145H, L148Q counted along it", "summary_of_the_method": "as §1"}, "PUM1 PUF domain R2-RKS": {"molecular_target": "PUM1 PUF domain R2-RKS (Homo sapiens, UniProt Q14671 828-1176, N899R;Y900K;Q903S)", "sequence (Q14671 828-1176 N899R/Y900K/Q903S)": "as the sequence (Q14671 828-1176 N971E/H972Y/Q975L) above, with N72R, Y73K, Q76S, E144N, Y145H, L148Q counted along it", "summary_of_the_method": "as §1"}}, "data": [{"sequence": "GGCUAGAACUAGUGGAUCCCCCGGCGCCCGGCGGCUCGAGCCCGGGUAAGUGUACAUAGUCUGCAUGCCGCCGGGCGCCAUGCCUGCAGGUCGACUCUAGAAAACAUG", "values": [{"measurement": "binding signal", "setting": "PUM1 PUF domain R4-EYL", "value": "1.81 log2 enrichment (interaction score)"}]}, {"sequence": "GGCUAGAACUAGUGGAUCCCCCGGCGCCCGGCGGCUCGAGCCCGGGUAAGUGUAAAUCGUCUGCAUGCCGCCGGGCGCCAUGCCUGCAGGUCGACUCUAGAAAACAUG", "values": [{"measurement": "binding signal", "setting": "PUM1 PUF domain R1-QTK", "value": "2.31 log2 enrichment (interaction score)"}, {"measurement": "binding signal", "setting": "PUM1 PUF domain R1-RFQ", "value": "5.82 log2 enrichment (interaction score)"}]}, {"sequence": "GGCUAGAACUAGUGGAUCCCCCGGCGCCCGGCGGCUCGAGCCCGGGUAAGUGUAAAUAGUCUGCAUGCCGCCGGGCGCCAUGCCUGCAGGUCGACUCUAGAAAACAUG", "values": [{"measurement": "binding signal", "setting": "PUM1 PUF domain R4-EYL", "value": "4.64 log2 enrichment (interaction score)"}, {"measurement": "binding signal", "setting": "PUM1 PUF domain R3-IYV", "value": "2.65 log2 enrichment (interaction score)"}, {"measurement": "binding signal", "setting": "PUM1 PUF domain R8-RHR", "value": "5.61 log2 enrichment (interaction score)"}, {"measurement": "binding signal", "setting": "PUM1 PUF domain R8-RMR", "value": "1.55 log2 enrichment (interaction score)"}, {"measurement": "binding signal", "setting": "PUM1 PUF domain R5-DHN", "value": "3.41 log2 enrichment (interaction score)"}, {"measurement": "binding signal", "setting": "PUM1 PUF domain R8-RHA", "value": "3.38 log2 enrichment (interaction score)"}, {"measurement": "binding signal", "setting": "PUM1 PUF domain R4-SRT", "value": "3.46 log2 enrichment (interaction score)"}]}, {"sequence": "GGCUAGAACUAGUGGAUCCCCCGGCGCCCGGCGGCUCGAGCCCGGGUAAGUGUAAAAAGUCUGCAUGCCGCCGGGCGCCAUGCCUGCAGGUCGACUCUAGAAAACAUG", "values": [{"measurement": "binding signal", "setting": "PUM1 PUF domain R2-CWP", "value": "6.72 log2 enrichment (interaction score)"}]}, {"sequence": "GGCUAGAACUAGUGGAUCCCCCGGCGCCCGGCGGCUCGAGCCCGGGUAAGUGUAUAUAGUCUGCAUGCCGCCGGGCGCCAUGCCUGCAGGUCGACUCUAGAAAACAUG", "values": [{"measurement": "binding signal", "setting": "PUM1 PUF domain R4-EYL", "value": "3.34 log2 enrichment (interaction score)"}, {"measurement": "binding signal", "setting": "PUM1 PUF domain R4-SRT", "value": "2.14 log2 enrichment (interaction score)"}]}, {"sequence": "GGCUAGAACUAGUGGAUCCCCCGGCGCCCGGCGGCUCGAGCCCGGGUAAGUGUUAAUAGUCUGCAUGCCGCCGGGCGCCAUGCCUGCAGGUCGACUCUAGAAAACAUG", "values": [{"measurement": "binding signal", "setting": "PUM1 PUF domain R5-DHN", "value": "2.22 log2 enrichment (interaction score)"}]}, {"sequence": "GGCUAGAACUAGUGGAUCCCCCGGCGCCCGGCGGCUCGAGCCCGGGUAAGUGUAAACAGUCUGCAUGCCGCCGGGCGCCAUGCCUGCAGGUCGACUCUAGAAAACAUG", "values": [{"measurement": "binding signal", "setting": "PUM1 PUF domain R2-RKS", "value": "0.34 log2 enrichment (interaction score)"}]}, {"sequence": "GGCUAGAACUAGUGGAUCCCCCGGCGCCCGGCGGCUCGAGCCCGGGUAAGUGUAAAGAGUCUGCAUGCCGCCGGGCGCCAUGCCUGCAGGUCGACUCUAGAAAACAUG", "values": [{"measurement": "binding signal", "setting": "PUM1 PUF domain R2-RKS", "value": "4.33 log2 enrichment (interaction score)"}]}]}
